“And” between values parts separate entries of the source, which are not always exact repeats. Identical values can stand only once. Inconclusive results are not listed. The source made the active and inactive calls. Calls follow the shape of the dose curve; as a rule, active = well fitted cell-killing curve with a large enough effect; inconclusive = small, poorly fitted or top-dose-only effect; inactive = no such curve, though single readings can be large or run the other way.
Potency is read from the fitted curve at half-maximal effect.

The experiment can be described thus: qHTS of pediatric cancer cell lines to identify multiple opportunities for drug repurposing: Primary screen for Rh41 cells (AID 1347108). Also: nearly all actives have a fitted effect of over 70% in size.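 As to activity change, negative = cytotoxic: luminescence drop marks cytotoxic hits.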 The settings on record: Rh41 rhabdomyosarcoma viability, CellTiter-Glo luminescence, 48 h; series mostly up to 46 µM; activity change, negative = cytotoxic: at the top concentration. The source says:
Drug repurposing or repositioning has been offered as a strategy for drug development in oncology programs. This approach has special potential for childhood cancers and other rare or orphan diseases, where the expected return on new drug development has been a disincentive to pharmaceuticals. […] In this project we exploit the poly-pharmacology of drugs to discover new indications via phenotypic screening of a panel of 19 well-characterized cell lines derived from solid tumors seen in children and adolescents. The goal is to identify approved drugs with previously unrecognized anticancer properties that has the potential to reveal new mechanisms and biological processes involved in carcinogenesis or drug resistance. We employed a titration-based paradigm (quantitative high-throughput screening or qHTS), where all compounds were tested at multiple concentrations for their effect on cell viability. Concentration-response curves (CRCs) were derived directly from the primary screen, and both potency and efficacy values were used to identify compounds with robust bioactivity profiles. We screened the NIH Chemical Genomics Center (NCGC) Pharmaceutical Collection (NPC) and Mechanism Interrogation Plate (MIPE) small molecule collections of approved and investigational compounds against these cell lines; and measured metabolically active cells after 48 hours of compound treatment as a proxy for cell viability. […] Assay Submitter: Nathalia J. Martinez, National Center for Advancing Translational Sciences, National Institutes of Health, Rockville, MD, USA; email: natalia.martinez@nih.gov Shen, M et al. Quantitative high-throughput phenotypic screening of pediatric cancer cell lines identifies multiple opportunities for drug repurposing. Oncotarget 2017 Dec 19;9(4):4758-4772. PMID 29435139.
The cells were obtained from University of North Carolina (UNC), Pediatric Preclinical Testing Program (PPT), and Coriell Institute (CI). qHTS cell viability assay: Cells were assayed in growth media at a density of 500-1,000 cells/well. Five microliters of cells were dispensed into 1,536-well, white, solid-bottom, TC-treated plates (Greiner Bio One) using a multidrop dispenser and incubated at 37 degrees C, 5% CO2, under a humidified atmosphere for 5 hours. Twenty-three nanoliters of compounds and controls (neutral control DMSO or positive control bortezomib at final concentration of 2.3 µM) were subsequently transferred by Kalypsys pintool. For primary screens, the MIPE collection was tested at 11-point dilutions (final concentrations range from 0.78 nM to 46 µM) and the NPC collection at 8-point dilutions (final concentrations range from 0.59 nM to 46 µM). Compounds tested in follow-up screens were assayed at 11-point dilutions. Cells were incubated for 48 hours, followed by addition of 3 µL of CellTiter-Glo (Promega). After a 15 min incubation at room temperature, samples were analyzed for luminescence intensity using a ViewLux High-throughput CCD imager equipped with clear filters.
`O=C(O)Cc1cccc2ccccc12`: the Potency result is “inactive”.
Consider `CC(C)C(C)C=CC(C)C1CCC2C3=CC=C4CC(O)CCC4(C)C3CCC21C` (stereo not given), for which the “activity change, negative = cytotoxic” value is 19.8% (inactive).
On the same count and under the same terms, the result for `CN(C)CCC(c1ccccc1)c1ccccn1` (stereo not given) reads 16.7% (inactive); that for `CCN1CCC[C@H]1CNC(=O)c1cc(S(N)(=O)=O)ccc1OC`, 41.3% (inactive).
Still for that read-out and setting: the result for `Cc1ccn(-c2ccc(-c3ncco3)cc2)c(=O)c1-c1ccc2nc(N)ncc2c1` reads -12.9% (inactive); that for `O=C1NC(=O)C(c2ccccc2)(c2ccccc2)N1`, 6.69% (inactive).
As for `CN(C)Cc1ccc(-c2nc3cccc4c3n2CCNC4=O)cc1`, the “activity change, negative = cytotoxic” value is -2.84% (inactive).
For `Nc1ncnc2c1ncn2[C@@H]1O[C@@H](CO)[C@H](O)[C@H]1O`, the “activity change, negative = cytotoxic” value was 6.21% (inactive).
Take `OC[C@H]1O[C@@H](n2cnc3c2NC=NC[C@@H]3O)C[C@H]1O`: the “activity change, negative = cytotoxic” value was 8.15% (inactive).
`O=C(Nc1ccccc1-c1cn2c(CN3CCNCC3)csc2n1)c1cnc2ccccc2n1`: the Potency is 20.9 µM (active).
As to `COc1ccc(-c2coc3cc(O)ccc3c2=O)cc1`, the “activity change, negative = cytotoxic” value is 13.6% (inactive).
As for `NC(=O)c1ccc2nc(-c3ccc(Oc4ccc(Cl)cc4)cc3)[nH]c2c1`, the “activity change, negative = cytotoxic” value was -27.7% (inactive).
Take `COc1ccc(C2Sc3ccccc3N(CCN(C)C)C(=O)C2OC(C)=O)cc1` (stereo not given): the “activity change, negative = cytotoxic” value is 19.1% (inactive).
Take `N#C[C@H]1C[C@H]2C[C@@H]2N1C(=O)[C@@H](N)C12CC3CC(CC(O)(C3)C1)C2`: the “activity change, negative = cytotoxic” value is 12.3% (inactive).
Consider `CCc1ccc(OCc2ccccc2C(=O)Nc2ccc3nc(C)cc(N)c3c2)cc1`, for which the Potency was 9.35 µM (active).
In the case of `O=C(CCCCCCC(=O)Nc1ccccc1)NO`, the Potency was 3.35 µM (active) and 5.9 µM (active).
`COC1CCC(N(C(=O)C2CCC(C)CC2)c2cc(C3=CCCCC3)sc2C(=O)O)CC1` (stereo not given): the “activity change, negative = cytotoxic” value was 4.3% (inactive).
As for `CCC(=O)O[C@]1(C(=O)CO)CC[C@H]2[C@@H]3CCC4=CC(=O)CC[C@]4(C)[C@@H]3CC[C@@]21C`, the “activity change, negative = cytotoxic” value is 24.3% (inactive).
For the compound `CC1(C)S[C@H]2[C@H](NC(=O)[C@@H](N)c3ccc(O)cc3)C(=O)N2[C@@H]1C(=O)O`, the Potency was 3.72 µM (active).
On to `O=C1NC(=O)C(=Cc2ccc(-c3ccc(F)cc3)o2)S1`, for which the “activity change, negative = cytotoxic” value was -2.67% (inactive).
As to `COc1ccc(-c2coc3cc(O)cc(O)c3c2=O)cc1`, the “activity change, negative = cytotoxic” value was 22.9% (inactive).
As for `CC(=O)Nc1ccc([C@H](C)C(=O)Nc2ncc(C(C)C)s2)cc1`, the Potency was 7.43 µM (active).
Turning to `CO[C@@H](C(=O)N1Cc2[nH]nc(NC(=O)c3ccc(N4CCN(C)CC4)cc3)c2C1)c1ccccc1`, the Potency was 0.469 µM (active).
Same read-out and setting: next, `CO[C@H]1C(=O)[C@]2(C)[C@@H](OC)C[C@H]3OC[C@@]3(OC(C)=O)[C@H]2[C@H](OC(=O)c2ccccc2)[C@]2(O)C[C@H](OC(=O)[C@H](O)[C@@H](NC(=O)OC(C)(C)C)c3ccccc3)C(C)=C1C2(C)C`: 0.001 µM (active).
In the case of `CCC(CC)[C@H](NC(C)=O)[C@@H]1[C@H](O)[C@@H](C(=O)O)C[C@@H]1N=C(N)N`, the “activity change, negative = cytotoxic” value was -4.39% (inactive).
On to `COc1cc(Nc2ncc(F)c(Nc3ccc4c(n3)NC(=O)C(C)(C)O4)n2)cc(OC)c1OC`, for which the Potency was 2.35 µM (active).
Turning to `CO[C@H]1C[C@@H]2CC[C@@H](C)[C@@](O)(O2)C(=O)C(=O)N2CCCC[C@@H]2C(=O)O[C@H]([C@H](C)C[C@@H]2CC[C@H](OCCO)[C@H](OC)C2)CC(=O)[C@H](C)C=C(C)[C@@H](O)[C@@H](OC)C(=O)[C@H](C)C[C@H](C)C=CC=CC=C1C`, the Potency is 1.18 µM (active).
In the case of `CON=C(C(=O)N[C@@H]1C(=O)N2C(C(=O)OCOC(=O)C(C)(C)C)=C(C=Cc3scnc3C)CS[C@H]12)c1csc(N)n1`, the “activity change, negative = cytotoxic” value is 21.3% (inactive).
As for `CC[C@H]1OC(=O)[C@H](C)[C@@H](O[C@H]2C[C@@](C)(OC)[C@@H](O)[C@H](C)O2)[C@H](C)[C@@H](O[C@@H]2O[C@H](C)C[C@H](N(C)C)[C@@H]2O)[C@](C)(O)C[C@@H](C)CN(C)[C@H](C)[C@@H](O)[C@]1(C)O`, the “activity change, negative = cytotoxic” value was 16.6% (inactive).
As for `COc1ncc(-c2ccc3nccc(-c4ccnnc4)c3c2)cc1NS(=O)(=O)c1ccc(F)cc1F`, the Potency was 0.0118 µM (active).
Turning to `O=C(O)c1ccc(-c2c[nH]c3ncc(-c4ccccc4)cc23)cc1C1CCCC1`, the “activity change, negative = cytotoxic” value is 3.59% (inactive).
Take `O=C1C(Cl)=C(NCCN2CCOCC2)C(=O)c2ncccc21`: the Potency was 4.69 µM (active).
In the case of `N#CC(=C(N)Sc1ccccc1N)C(C#N)=C(N)Sc1ccccc1N`, the Potency was 18.7 µM (active).
With `CCS(=O)(=O)N1CC(CC#N)(n2cc(-c3ncnc4[nH]ccc34)cn2)C1`, the Potency is 18.7 µM (active).
The same measure, in the same setting: next, `COc1cc(NC(=O)c2ccc(-c3ccc(Cl)cc3)o2)cc(OC)c1`: 7.43 µM (active).
On to `CO[C@H]1C=CC=C(C)C(=O)NC2=CC(=O)C(NCCN(C)C)=C(C[C@@H](C)C[C@H](OC)[C@@H](O)[C@@H](C)C=C(C)[C@@H]1OC(N)=O)C2=O`, for which the Potency was 0.59 µM (active).
As to `Cc1[nH]c(C=C2C(=O)Nc3ccc(S(=O)(=O)Cc4c(Cl)cccc4Cl)cc32)c(C)c1C(=O)N1CCC[C@H]1CN1CCCC1`, the Potency is 18.7 µM (active).
Regarding `C[C@H]1[C@H](NC(=O)C(=NOC(C)(C)C(=O)O)c2csc(N)n2)C(=O)N1S(=O)(=O)O`, the “activity change, negative = cytotoxic” value was 29.6% (inactive).
On to `O=C(NCCN1CCOCC1)c1ccc(Cl)cc1`, for which the “activity change, negative = cytotoxic” value was 20.6% (inactive).
Same read-out and setting: next, `CC(C)NCC(O)COc1cccc2[nH]ccc12` (stereo not given): -4.91% (inactive).
